The assay concerns the target furin, P09958. Kind of assay: furin cleavage Z-score vs untreated control; higher = more cleavage, active = 3.5 or more, inactive = 1 or less, 8 variable residues between constant flanks. Put shortly:
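To give the cleavage Z-score, log read counts were set against furin-free reactions, lowess-adjusted and scaled by median absolute deviation. These counts came from PCR adapter-tagged, sequenced DNA released when purified furin cut 8-mer peptides fused to a cDNA oligonucleotide and held on magnetic beads by their N-terminus. Digests were 0.01 ml, 1:10 enzyme:substrate, in 50 mM HEPES pH 7.5 with CaCl2 and NaCl, for 7.5, 15 or 30 min.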

Some of the results follow. The hit rate among all sequences tested is not known here.

Sequence of furin, P09958 (P09958 whole entry, the tested form may be a part): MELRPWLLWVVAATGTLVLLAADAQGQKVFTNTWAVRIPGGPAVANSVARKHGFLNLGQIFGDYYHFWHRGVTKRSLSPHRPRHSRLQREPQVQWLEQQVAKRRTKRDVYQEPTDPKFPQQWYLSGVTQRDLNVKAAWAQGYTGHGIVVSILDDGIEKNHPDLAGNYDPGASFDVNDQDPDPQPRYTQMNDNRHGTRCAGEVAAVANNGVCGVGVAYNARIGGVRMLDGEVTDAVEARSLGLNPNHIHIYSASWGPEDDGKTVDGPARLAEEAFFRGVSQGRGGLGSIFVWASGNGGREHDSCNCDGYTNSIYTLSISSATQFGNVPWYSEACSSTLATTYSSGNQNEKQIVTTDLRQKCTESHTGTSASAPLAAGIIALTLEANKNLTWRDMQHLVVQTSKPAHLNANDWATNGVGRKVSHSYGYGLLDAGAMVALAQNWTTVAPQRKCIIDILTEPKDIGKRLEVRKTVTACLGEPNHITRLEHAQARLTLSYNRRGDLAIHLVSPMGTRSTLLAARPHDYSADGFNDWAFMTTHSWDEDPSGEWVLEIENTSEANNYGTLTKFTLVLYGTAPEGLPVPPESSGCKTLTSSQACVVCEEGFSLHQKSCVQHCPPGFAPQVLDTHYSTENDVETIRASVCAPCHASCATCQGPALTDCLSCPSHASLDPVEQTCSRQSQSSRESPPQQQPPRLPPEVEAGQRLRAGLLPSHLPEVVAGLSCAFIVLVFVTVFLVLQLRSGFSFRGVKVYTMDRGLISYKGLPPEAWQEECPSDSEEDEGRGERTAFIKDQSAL

For CASGPCSAHLAGNASASA [HC2496], the “furin cleavage Z-score” value is -0.802 (inactive) (7.5 min), 0.24 (inactive) (15 min) and 0.168 (inactive) (30 min).
The matching figures for CAADAVDGAGAGNASASA [CS10]: 0.632 (inactive), -1.19 (inactive) and 1.15.
For CALNNTRPPLAGNASASA [HC430], in that order: 2.07, 0.471 (inactive) and 1.95.
In the case of CACGSSDLYLAGNASASA [HC723], the “furin cleavage Z-score” value is -2.29 (inactive) (7.5 min), -1.54 (inactive) (15 min) and -0.552 (inactive) (30 min).
Take CATTPCSVSWAGNASASA [HC1890]: the “furin cleavage Z-score” value by setting is: (7.5 min) -0.725 (inactive); (15 min) -1.82 (inactive); (30 min) -0.963 (inactive).
Consider CAQVGDFHYVAGNASASA [HC1208], for which the “furin cleavage Z-score” value is, setting by setting: (7.5 min) -1.01 (inactive); (15 min) 0.348 (inactive); (30 min) -0.0115 (inactive).
The matching figures for CAKQHRLKRYAGNASASA [FS-1349]: 11.1 (active), 11.6 (active) and 10 (active).
The matching figures for CAGPIRLKRDAGNASASA [FS-593]: 15 (active), 15.3 (active) and 10.9 (active).
The matching figures for CARVERFKRDAGNASASA [FS-1567]: 12.4 (active), 11.1 (active) and 8.4 (active).
On to CALPGNPAIAAGNASASA [HC1051], for which the “furin cleavage Z-score” value (7.5 min) was 0.0659 (inactive), the “furin cleavage Z-score” value (15 min) is -0.342 (inactive) and the “furin cleavage Z-score” value (30 min) is -0.64 (inactive).
As for CACGPVYCFTAGNASASA [HC412], the “furin cleavage Z-score” value was 0.624 (inactive) (7.5 min), 0.0869 (inactive) (15 min) and -0.506 (inactive) (30 min).
The matching figures for CAVKSRKRRKAGNASASA [FS-149]: 11 (active), 11.7 (active) and 8.76 (active).
For CAHPLRKRRKAGNASASA [FS-131], in that order: 8.81 (active), 9.6 (active) and 7.46 (active).
The matching figures for CARKRRKRKKAGNASASA [FS-858]: 0.153 (inactive), 0.772 (inactive) and 1.09.
Turning to CAPPLVETWKAGNASASA [HC1308], the “furin cleavage Z-score” value is, setting by setting: (7.5 min) 2.31; (15 min) 0.789 (inactive); (30 min) -0.408 (inactive).
With CASTPCSAHIAGNASASA [HC2564], the “furin cleavage Z-score” value runs as follows: (7.5 min) -0.152 (inactive); (15 min) -1.03 (inactive); (30 min) -0.677 (inactive).
Regarding CALWWLQYFLAGNASASA [HC582], the “furin cleavage Z-score” value is, setting by setting: (7.5 min) -0.496 (inactive); (15 min) -0.768 (inactive); (30 min) -1.19 (inactive).
For CAEVVDSTWVAGNASASA [HC132], in that order: -0.25 (inactive), 1.14 and -1.05 (inactive).
The matching figures for CATTPDSGSWAGNASASA [HC52]: -0.899 (inactive), -0.656 (inactive) and -0.757 (inactive).
The matching figures for CATTYRSKRLAGNASASA [FS-886]: 8.78 (active), 10.5 (active) and 9.12 (active).
For the sequence CAHTWREKRLAGNASASA [FS-31], the “furin cleavage Z-score” value was 1.05 (7.5 min), 0.418 (inactive) (15 min) and 0.0913 (inactive) (30 min).
The matching figures for CAVLEESKRLAGNASASA [FS-1429]: -0.217 (inactive), -1.55 (inactive) and -0.503 (inactive).
On to CASTPCSKHLAGNASASA [HC2534], for which the “furin cleavage Z-score” value (7.5 min) is 1, the “furin cleavage Z-score” value (15 min) is -1.62 (inactive) and the “furin cleavage Z-score” value (30 min) is 0.302 (inactive).
The matching figures for CASTPCSARLAGNASASA [HC2553]: 0.576 (inactive), 0.581 (inactive) and -0.498 (inactive).
The matching figures for CASTPRSKRLAGNASASA [FS-1091]: 3.77 (active), 6.77 (active) and 5.46 (active).
The matching figures for CAEVQTSTWVAGNASASA [HC2202]: 0.816 (inactive), 1.29 and 1.14.
Regarding CARRRRPERVAGNASASA [FS-3064], the “furin cleavage Z-score” value was 0.335 (inactive) (7.5 min), 0.809 (inactive) (15 min) and 1.19 (30 min).
The matching figures for CARRPRFKDIAGNASASA [FS-3058]: 0.143 (inactive), -0.201 (inactive) and 0.618 (inactive).
For the sequence CARRRRPERGAGNASASA [FS-495], the “furin cleavage Z-score” value is, setting by setting: (7.5 min) 1.03; (15 min) 0.676 (inactive); (30 min) 1.87.
The matching figures for CARRPRPRREAGNASASA [FS-1480]: 8.98 (active), 9.92 (active) and 8.21 (active).
Regarding CADPLRPRREAGNASASA [FS-122], the “furin cleavage Z-score” value is 5.53 (active) (7.5 min), 5.14 (active) (15 min) and 4.87 (active) (30 min).
For CADPLVAEEDAGNASASA [HC1289], in that order: -0.0204 (inactive), -0.956 (inactive) and -0.261 (inactive).
The matching figures for CARRRRPRREAGNASASA [FS-1404]: 7.83 (active), 8.28 (active) and 6.14 (active).
